Measurements from publication PMC5540273 (PLoS ONE, 2017).
Read-outs that look alike come from different tables or passages of the source.

Legend:
Details in all cases: n = 1
CAMKK2 = system: CAMKK2
CASK = system: CASK
CDC2L1 = system: T1, CDC2L1
T1 construct: gene CDK11B

CDC2L2 = system: CDC2L2
CDC2L5 = system: T2, CDC2L5
T2 construct: gene CDK13

CDK11 = system: T3, CDK11
T3 construct: gene CDK19

CDK2 = system: CDK2
CDK3 = system: CDK3
CDK4-cyclinD1 = system: CDK4-cyclinD1
CDK4-cyclinD3 = system: CDK4-cyclinD3
CDK4 = system: CDK4
CDK5 = system: CDK5
CDK7 = system: CDK7
CDK8 = system: CDK8
CDK9 = system: CDK9
CDKL1 = system: CDKL1
CDKL2 = system: CDKL2
CDKL3 = system: CDKL3
CDKL5 = system: CDKL5
CHEK1 = system: CHEK1
[1] = concentration: 1 μM, replicates: in singlicate
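Further: KINOMEscan kinase panel screen.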

Cl.O=C(Nc1cccc(-c2nn3ncccc3c2-c2ccnc(Nc3cccnc3)n2)c1)c1c(F)cccc1F [GSK312879]
%Inh (CAMKK2; [1]): 0%
%Inh (CASK; [1]): 22%
%Inh (CDC2L1; [1]): 3%
%Inh (CDC2L2; [1]): 7%
%Inh (CDC2L5; [1]): 0%
%Inh (CDK11; [1]): 0%
%Inh (CDK2; [1]): 0%
%Inh (CDK3; [1]): 19%
%Inh (CDK4-cyclinD1; [1]): 0%
%Inh (CDK4-cyclinD3; [1]): 4%
%Inh (CDK4; [1]): 0%
%Inh (CDK5; [1]): 0%
%Inh (CDK7; [1]): 0%
%Inh (CDK8; [1]): 0%
%Inh (CDK9; [1]): 0%
%Inh (CDKL1; [1]): 1%
%Inh (CDKL2; [1]): 19%
%Inh (CDKL3; [1]): 0%
%Inh (CDKL5; [1]): 0%
%Inh (CHEK1; [1]): 12%

O=C(Nc1n[nH]c2nc(-c3nccs3)c(Br)cc12)C1CCCC1 [SB-742609]
%Inh (CAMKK2; [1]): 0%
%Inh (CASK; [1]): 19%
%Inh (CDC2L1; [1]): 100%
%Inh (CDC2L2; [1]): 0%
%Inh (CDC2L5; [1]): 0%
%Inh (CDK11; [1]): 0%
%Inh (CDK2; [1]): 86%
%Inh (CDK3; [1]): 60%
%Inh (CDK4-cyclinD1; [1]): 41%
%Inh (CDK4-cyclinD3; [1]): 14%
%Inh (CDK4; [1]): 81%
%Inh (CDK5; [1]): 0%
%Inh (CDK7; [1]): 73%
%Inh (CDK8; [1]): 0%
%Inh (CDK9; [1]): 100%
%Inh (CDKL1; [1]): 0%
%Inh (CDKL2; [1]): 88%
%Inh (CDKL3; [1]): 0%
%Inh (CDKL5; [1]): 0%
%Inh (CHEK1; [1]): 0%

CN(C)CCN(C)C(=O)c1cc(-c2ccncc2)c(-c2ccc(Cl)c(O)c2)o1.Cl.Cl [SB-710397]
%Inh (CAMKK2; [1]): 0%
%Inh (CASK; [1]): 29%
%Inh (CDC2L1; [1]): 0%
%Inh (CDC2L2; [1]): 0%
%Inh (CDC2L5; [1]): 0%
%Inh (CDK11; [1]): 15%
%Inh (CDK2; [1]): 0%
%Inh (CDK3; [1]): 20%
%Inh (CDK4-cyclinD1; [1]): 23%
%Inh (CDK4-cyclinD3; [1]): 9%
%Inh (CDK4; [1]): 0%
%Inh (CDK5; [1]): 0%
%Inh (CDK7; [1]): 0%
%Inh (CDK8; [1]): 37%
%Inh (CDK9; [1]): 0%
%Inh (CDKL1; [1]): 0%
%Inh (CDKL2; [1]): 20%
%Inh (CDKL3; [1]): 0%
%Inh (CDKL5; [1]): 2%
%Inh (CHEK1; [1]): 9%

CC(=O)Nc1nc2cnc(Nc3cc(NC(=O)c4cccc(CCC#N)c4)ccc3C)nc2s1
%Inh (CAMKK2; [1]): 0%
%Inh (CASK; [1]): 10%
%Inh (CDC2L1; [1]): 6%
%Inh (CDC2L2; [1]): 9%
%Inh (CDC2L5; [1]): 36%
%Inh (CDK11; [1]): 2%
%Inh (CDK2; [1]): 3%
%Inh (CDK3; [1]): 0%
%Inh (CDK4-cyclinD1; [1]): 0%
%Inh (CDK4-cyclinD3; [1]): 0%
%Inh (CDK4; [1]): 2%
%Inh (CDK5; [1]): 12%
%Inh (CDK7; [1]): 39%
%Inh (CDK8; [1]): 5%
%Inh (CDK9; [1]): 0%
%Inh (CDKL1; [1]): 0%
%Inh (CDKL2; [1]): 29%
%Inh (CDKL3; [1]): 0%
%Inh (CDKL5; [1]): 4%
%Inh (CHEK1; [1]): 0%

O=C(Nc1ccccc1)Nc1cccc(Oc2ccc3nccn3n2)c1
%Inh (CAMKK2; [1]): 0%
%Inh (CASK; [1]): 16%
%Inh (CDC2L1; [1]): 0%
%Inh (CDC2L2; [1]): 5%
%Inh (CDC2L5; [1]): 0%
%Inh (CDK11; [1]): 0%
%Inh (CDK2; [1]): 0%
%Inh (CDK3; [1]): 10%
%Inh (CDK4-cyclinD1; [1]): 24%
%Inh (CDK4-cyclinD3; [1]): 0%
%Inh (CDK4; [1]): 0%
%Inh (CDK5; [1]): 0%
%Inh (CDK7; [1]): 0%
%Inh (CDK8; [1]): 76%
%Inh (CDK9; [1]): 0%
%Inh (CDKL1; [1]): 12%
%Inh (CDKL2; [1]): 4%
%Inh (CDKL3; [1]): 0%
%Inh (CDKL5; [1]): 2%
%Inh (CHEK1; [1]): 0%

CS(=O)(=O)c1ccc(-c2c(-c3ncn[nH]3)sc(N3CCOCC3)c2C#N)cc1
%Inh (CAMKK2; [1]): 19%
%Inh (CASK; [1]): 0%
%Inh (CDC2L1; [1]): 9%
%Inh (CDC2L2; [1]): 10%
%Inh (CDC2L5; [1]): 0%
%Inh (CDK11; [1]): 0%
%Inh (CDK2; [1]): 0%
%Inh (CDK3; [1]): 17%
%Inh (CDK4-cyclinD1; [1]): 0%
%Inh (CDK4-cyclinD3; [1]): 0%
%Inh (CDK4; [1]): 1%
%Inh (CDK5; [1]): 38%
%Inh (CDK7; [1]): 31%
%Inh (CDK8; [1]): 18%
%Inh (CDK9; [1]): 6%
%Inh (CDKL1; [1]): 22%
%Inh (CDKL2; [1]): 7%
%Inh (CDKL3; [1]): 13%
%Inh (CDKL5; [1]): 0%
%Inh (CHEK1; [1]): 0%

Fc1cc(Cl)ccc1Nc1ccnc2cc(I)ccc12 [GW551191]
%Inh (CAMKK2; [1]): 0%
%Inh (CASK; [1]): 24%
%Inh (CDC2L1; [1]): 0%
%Inh (CDC2L2; [1]): 0%
%Inh (CDC2L5; [1]): 0%
%Inh (CDK11; [1]): 16%
%Inh (CDK2; [1]): 0%
%Inh (CDK3; [1]): 0%
%Inh (CDK4-cyclinD1; [1]): 0%
%Inh (CDK4-cyclinD3; [1]): 0%
%Inh (CDK4; [1]): 23%
%Inh (CDK5; [1]): 0%
%Inh (CDK7; [1]): 0%
%Inh (CDK8; [1]): 7%
%Inh (CDK9; [1]): 0%
%Inh (CDKL1; [1]): 0%
%Inh (CDKL2; [1]): 21%
%Inh (CDKL3; [1]): 0%
%Inh (CDKL5; [1]): 3%
%Inh (CHEK1; [1]): 0%

Cl.c1ccc(-c2n[nH]cc2-c2ccnc(-c3ccc(CN4CCOCC4)cc3)c2)nc1 [GW776245]
%Inh (CAMKK2; [1]): 19%
%Inh (CASK; [1]): 6%
%Inh (CDC2L1; [1]): 5%
%Inh (CDC2L2; [1]): 8%
%Inh (CDC2L5; [1]): 0%
%Inh (CDK11; [1]): 0%
%Inh (CDK2; [1]): 0%
%Inh (CDK3; [1]): 46%
%Inh (CDK4-cyclinD1; [1]): 4%
%Inh (CDK4-cyclinD3; [1]): 0%
%Inh (CDK4; [1]): 0%
%Inh (CDK5; [1]): 12%
%Inh (CDK7; [1]): 0%
%Inh (CDK8; [1]): 52%
%Inh (CDK9; [1]): 0%
%Inh (CDKL1; [1]): 59%
%Inh (CDKL2; [1]): 9%
%Inh (CDKL3; [1]): 6%
%Inh (CDKL5; [1]): 0%
%Inh (CHEK1; [1]): 0%

Cc1ccc(NC(=O)Nc2cccc(C(F)(F)F)c2)cc1 [GSK955403]
%Inh (CAMKK2; 1 µM): 19%
%Inh (CASK; 1 µM): 15%
%Inh (CDC2L1; 1 µM): 3%
%Inh (CDC2L2; 1 µM): 0%
%Inh (CDC2L5; 1 µM): 0%
%Inh (CDK11; 1 µM): 20%
%Inh (CDK2; 1 µM): 0%
%Inh (CDK3; 1 µM): 0%
%Inh (CDK4-cyclinD1; 1 µM): 0%
%Inh (CDK4-cyclinD3; 1 µM): 0%
%Inh (CDK4; 1 µM): 0%
%Inh (CDK5; 1 µM): 0%
%Inh (CDK7; 1 µM): 12%
%Inh (CDK8; 1 µM): 0%
%Inh (CDK9; 1 µM): 0%
%Inh (CDKL1; 1 µM): 14%
%Inh (CDKL2; 1 µM): 0%
%Inh (CDKL3; 1 µM): 4%
%Inh (CDKL5; 1 µM): 0%
%Inh (CHEK1; 1 µM): 5%

Cc1ccc(NC(=O)Nc2cccc(Cl)c2)cc1-c1ccc(C(=O)Nc2ccncc2)cc1 [GSK1398468]
%Inh (CAMKK2; [1]): 25%
%Inh (CASK; [1]): 5%
%Inh (CDC2L1; [1]): 0%
%Inh (CDC2L2; [1]): 22%
%Inh (CDC2L5; [1]): 0%
%Inh (CDK11; [1]): 14%
%Inh (CDK2; [1]): 33%
%Inh (CDK3; [1]): 6%
%Inh (CDK4-cyclinD1; [1]): 0%
%Inh (CDK4-cyclinD3; [1]): 11%
%Inh (CDK4; [1]): 0%
%Inh (CDK5; [1]): 0%
%Inh (CDK7; [1]): 0%
%Inh (CDK8; [1]): 0%
%Inh (CDK9; [1]): 0%
%Inh (CDKL1; [1]): 13%
%Inh (CDKL2; [1]): 52%
%Inh (CDKL3; [1]): 0%
%Inh (CDKL5; [1]): 0%
%Inh (CHEK1; [1]): 0%
